# Measurements published in the supplement of paper PMC10849652.
# About 8,800 targets were measured; listed, in parts, are those with a hit and a random draw of the rest. About 0.5% of all pairs of compound and target were hits. A number with no mark means an inactive call.
# Tests used:
# Assay in all cases: log2 fold change, soluble protein after heating vs DMSO (PISA); higher = thermal stabilisation; K562 lysate, 10 uM; active = over 0.2 and 3.5 SD of the protein, either way, in both replicates (recomputed)
# erlotinib = compound: C#Cc1cccc(Nc2ncnc3cc(OCCOC)c(OCCOC)cc23)c1 [erlotinib]
# Outline: (§1)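 The values are log-two fold changes in thermal stability compared with solvent controls and come from duplicates. They were obtained by TMTpro 16plex LC-MS/MS, with channel sums equalised, on the supernatant after 21,000xg for 90 min. That supernatant came from crude K562 extract at 1 mg/mL protein treated with 10 μM compound for 30 min, heated for 3 min across 48°C-58°C, pooled and brought to 0.5% NP-40 at 4°C.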
# [1] = compound: C/C(=N\NC(=O)C1=CC(=CC=C1)S(=O)(=O)N2CCOCC2)/C3=C(C=CC(=C3)Cl)O
# Outline: as §1
# [2] = compound: C1=CC(=CC=C1C2=NC3=C(N2)C=C(C=C3)C(=O)N)OC4=CC=C(C=C4)Cl
# Outline: as §1
# [3] = compound: C1=CC2=C(C=CC(=C2)/C=C\3/C(=O)NC(=NCC4=CC=CS4)S3)N=C1
# Outline: as §1
# [4] = compound: C1=CC2=NC=CN=C2C=C1/C=C/3\C(=O)NC(=O)S3
# Outline: as §1
# [5] = compound: C1=CC=C(C=C1)C2=NC(=C(N2)C3=CC=NC=C3)C4=CC(=C(C=C4)Cl)O
# Outline: as §1
# [6] = compound: C1=CC=C2C(=C1)C3=NNC4=CC=CC(=C43)C2=O
# Outline: as §1
# [7] = compound: C1CCN(C1)C(=O)NC2=CC=CC(=C2)NC3=NC=C(C(=N3)NCCC4=CN=CN4)Br
# Outline: as §1
# [8] = compound: C1CN(CCC1(CC2=CC=C(C=C2)Cl)N)C3=NC=NC4=C3C=CN4
# Outline: as §1
# IRAK-1-4 Inhibitor I = compound: C1COCCN1CCN2C3=CC=CC=C3N=C2NC(=O)C4=CC(=CC=C4)[N+](=O)[O-] [IRAK-1-4 Inhibitor I]
# Outline: as §1
# ibrutinib = compound: C=CC(=O)N1CCC[C@@H](n2nc(-c3ccc(Oc4ccccc4)cc3)c3c(N)ncnc32)C1 [ibrutinib]
# Outline: as §1
# [9] = compound: CC(=O)c1cnc2ccc(-c3cc(Cl)c(O)c(Cl)c3)nc2c1N[C@H]1CC[C@H](CN(C)C)CC1
# Outline: as §1
# ralimetinib = compound: CC(C)(C)Cn1c(N)nc2ccc(-c3[nH]c(C(C)(C)C)nc3-c3ccc(F)cc3)nc21 [ralimetinib]
# Outline: as §1
# [10] = compound: CC(C)(O)CC(=O)NCCn1ccc2ncnc(Nc3ccc(Oc4cccc(C(F)(F)F)c4)c(Cl)c3)c21
# Outline: as §1
# [11] = compound: CC(C)C1=C2N=C(C=C(N2N=C1)NCC3=CC=CC=C3)NCCCCCCN
# Outline: as §1
# [12] = compound: CC1=C(C(CC(=O)N1)C2=CC=C(C=C2)C(F)(F)F)C(=O)NC3=C(C=C4C(=C3)C=NN4)F
# Outline: as §1
# [13] = compound: CC1=C(C2=C(C=C1)C(=O)C3=CC=CC=C3N2CCCN)C
# Outline: as §1
# [14] = compound: CC1=C(C=C(C=C1)NC(=O)C2=CC(=CC=C2)C(C)(C)C#N)NC3=CC4=C(C=C3)N=CN(C4=O)C
# Outline: as §1
# [15] = compound: CC1=C(C=C(C=C1)NC(=O)C2=CC(=CC=C2)N(C)C)NC(=O)C3=CC=C(C=C3)O
# Outline: as §1
# [16] = compound: CC1=CC=C(C=C1)SC2=C3C=C(SC3=CN=C2)C(=O)N
# Outline: as §1
# Sequence of UniProt O95628 (O95628 whole entry, looked up): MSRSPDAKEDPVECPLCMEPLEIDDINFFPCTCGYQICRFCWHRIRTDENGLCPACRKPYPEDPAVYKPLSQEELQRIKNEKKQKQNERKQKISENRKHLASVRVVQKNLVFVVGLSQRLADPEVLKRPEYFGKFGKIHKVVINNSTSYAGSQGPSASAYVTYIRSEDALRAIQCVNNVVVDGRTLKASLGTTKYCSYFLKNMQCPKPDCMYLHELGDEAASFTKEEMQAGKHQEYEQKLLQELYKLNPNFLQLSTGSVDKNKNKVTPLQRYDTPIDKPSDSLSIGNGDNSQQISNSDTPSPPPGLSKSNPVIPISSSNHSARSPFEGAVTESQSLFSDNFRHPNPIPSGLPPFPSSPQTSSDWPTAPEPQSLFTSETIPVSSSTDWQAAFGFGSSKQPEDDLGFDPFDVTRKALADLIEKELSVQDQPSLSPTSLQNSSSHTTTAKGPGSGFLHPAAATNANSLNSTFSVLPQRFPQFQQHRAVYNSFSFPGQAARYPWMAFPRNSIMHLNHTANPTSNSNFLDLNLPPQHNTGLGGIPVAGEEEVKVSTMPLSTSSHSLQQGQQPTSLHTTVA
# Sequence of UniProt Q9H2P9 (Q9H2P9 whole entry, looked up): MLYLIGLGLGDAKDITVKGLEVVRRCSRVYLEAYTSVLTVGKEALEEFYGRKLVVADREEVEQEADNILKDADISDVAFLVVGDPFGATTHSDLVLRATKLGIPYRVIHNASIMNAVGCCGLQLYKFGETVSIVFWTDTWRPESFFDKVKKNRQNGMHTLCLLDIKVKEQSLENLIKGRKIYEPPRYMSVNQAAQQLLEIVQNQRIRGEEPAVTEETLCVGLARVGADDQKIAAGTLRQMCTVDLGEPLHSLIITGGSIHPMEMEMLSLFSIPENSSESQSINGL
# Sequence of UniProt Q14203 (Q14203 whole entry, looked up): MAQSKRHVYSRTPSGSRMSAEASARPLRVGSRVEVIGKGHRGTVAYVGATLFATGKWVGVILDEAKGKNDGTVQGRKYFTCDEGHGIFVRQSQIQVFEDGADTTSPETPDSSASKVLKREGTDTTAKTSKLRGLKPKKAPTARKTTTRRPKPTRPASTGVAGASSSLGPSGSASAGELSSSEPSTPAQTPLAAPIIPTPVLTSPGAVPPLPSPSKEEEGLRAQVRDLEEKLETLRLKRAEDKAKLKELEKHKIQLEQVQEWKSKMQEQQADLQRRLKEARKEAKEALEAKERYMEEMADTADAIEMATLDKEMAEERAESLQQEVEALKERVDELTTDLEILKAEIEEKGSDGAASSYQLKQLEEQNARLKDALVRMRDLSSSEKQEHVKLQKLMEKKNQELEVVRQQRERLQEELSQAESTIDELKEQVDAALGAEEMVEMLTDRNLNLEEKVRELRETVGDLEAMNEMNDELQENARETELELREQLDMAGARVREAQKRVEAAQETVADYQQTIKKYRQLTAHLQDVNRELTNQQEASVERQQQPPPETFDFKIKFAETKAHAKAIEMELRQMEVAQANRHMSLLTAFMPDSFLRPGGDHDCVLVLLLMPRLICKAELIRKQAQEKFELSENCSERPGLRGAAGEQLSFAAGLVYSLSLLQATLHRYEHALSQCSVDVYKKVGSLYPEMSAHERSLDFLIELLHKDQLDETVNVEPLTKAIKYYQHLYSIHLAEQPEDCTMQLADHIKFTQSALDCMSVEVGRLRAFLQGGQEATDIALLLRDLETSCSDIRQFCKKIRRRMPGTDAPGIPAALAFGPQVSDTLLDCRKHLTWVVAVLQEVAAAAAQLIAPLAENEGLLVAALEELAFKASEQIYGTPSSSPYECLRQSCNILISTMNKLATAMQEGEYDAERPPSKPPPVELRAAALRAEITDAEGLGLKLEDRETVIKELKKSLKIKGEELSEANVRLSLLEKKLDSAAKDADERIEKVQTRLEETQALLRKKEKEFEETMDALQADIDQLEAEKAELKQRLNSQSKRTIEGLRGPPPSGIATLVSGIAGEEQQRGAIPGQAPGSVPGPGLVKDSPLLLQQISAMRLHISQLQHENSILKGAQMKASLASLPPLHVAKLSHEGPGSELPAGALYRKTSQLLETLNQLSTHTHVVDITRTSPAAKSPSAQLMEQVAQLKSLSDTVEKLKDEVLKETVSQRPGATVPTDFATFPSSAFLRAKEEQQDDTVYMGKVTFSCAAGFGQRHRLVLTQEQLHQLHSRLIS
# Sequence of UniProt Q8TB03 (Q8TB03 whole entry, looked up): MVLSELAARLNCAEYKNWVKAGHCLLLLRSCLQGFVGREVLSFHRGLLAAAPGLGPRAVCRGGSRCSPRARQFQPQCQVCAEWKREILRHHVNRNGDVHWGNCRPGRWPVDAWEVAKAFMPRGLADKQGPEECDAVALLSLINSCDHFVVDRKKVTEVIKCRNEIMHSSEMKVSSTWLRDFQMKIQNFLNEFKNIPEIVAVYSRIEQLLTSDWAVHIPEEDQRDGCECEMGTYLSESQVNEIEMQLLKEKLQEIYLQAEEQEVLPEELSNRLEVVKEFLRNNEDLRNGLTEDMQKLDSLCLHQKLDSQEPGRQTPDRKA
# Sequence of UniProt Q9BY43 (Q9BY43 whole entry, looked up): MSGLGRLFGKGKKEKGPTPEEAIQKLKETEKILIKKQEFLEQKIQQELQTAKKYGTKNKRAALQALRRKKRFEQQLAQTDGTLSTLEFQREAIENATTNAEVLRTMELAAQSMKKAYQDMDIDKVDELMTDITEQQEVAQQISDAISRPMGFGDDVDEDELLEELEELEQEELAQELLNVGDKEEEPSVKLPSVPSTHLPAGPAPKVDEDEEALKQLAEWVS
# Sequence of UniProt P61923 (P61923 whole entry, looked up): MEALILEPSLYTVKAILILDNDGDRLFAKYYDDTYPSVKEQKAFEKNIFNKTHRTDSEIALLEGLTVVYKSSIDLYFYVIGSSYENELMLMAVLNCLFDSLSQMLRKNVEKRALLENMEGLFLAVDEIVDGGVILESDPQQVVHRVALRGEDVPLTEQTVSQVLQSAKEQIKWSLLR
# Sequence of UniProt O15111 (O15111 whole entry, looked up): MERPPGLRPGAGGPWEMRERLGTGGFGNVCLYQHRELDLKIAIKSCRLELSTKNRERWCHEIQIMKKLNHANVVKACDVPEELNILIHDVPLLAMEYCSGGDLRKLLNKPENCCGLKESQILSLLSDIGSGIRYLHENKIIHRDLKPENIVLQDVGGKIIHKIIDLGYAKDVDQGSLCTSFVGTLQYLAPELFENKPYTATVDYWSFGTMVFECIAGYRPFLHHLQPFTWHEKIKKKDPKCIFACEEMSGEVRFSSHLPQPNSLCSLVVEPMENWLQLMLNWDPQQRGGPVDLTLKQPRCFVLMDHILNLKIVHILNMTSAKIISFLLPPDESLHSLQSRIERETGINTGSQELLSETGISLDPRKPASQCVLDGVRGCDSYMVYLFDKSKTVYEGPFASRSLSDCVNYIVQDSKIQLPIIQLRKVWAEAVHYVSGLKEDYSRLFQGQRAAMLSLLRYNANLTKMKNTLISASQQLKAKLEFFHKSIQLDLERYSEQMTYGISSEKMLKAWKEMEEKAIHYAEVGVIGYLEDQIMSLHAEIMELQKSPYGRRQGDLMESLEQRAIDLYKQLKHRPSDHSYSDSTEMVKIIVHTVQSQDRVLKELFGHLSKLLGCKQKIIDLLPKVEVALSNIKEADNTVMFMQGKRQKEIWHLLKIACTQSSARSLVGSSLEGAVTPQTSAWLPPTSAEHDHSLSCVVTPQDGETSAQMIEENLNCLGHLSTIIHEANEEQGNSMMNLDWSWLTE
# Sequence of UniProt O60610 (O60610 whole entry, looked up): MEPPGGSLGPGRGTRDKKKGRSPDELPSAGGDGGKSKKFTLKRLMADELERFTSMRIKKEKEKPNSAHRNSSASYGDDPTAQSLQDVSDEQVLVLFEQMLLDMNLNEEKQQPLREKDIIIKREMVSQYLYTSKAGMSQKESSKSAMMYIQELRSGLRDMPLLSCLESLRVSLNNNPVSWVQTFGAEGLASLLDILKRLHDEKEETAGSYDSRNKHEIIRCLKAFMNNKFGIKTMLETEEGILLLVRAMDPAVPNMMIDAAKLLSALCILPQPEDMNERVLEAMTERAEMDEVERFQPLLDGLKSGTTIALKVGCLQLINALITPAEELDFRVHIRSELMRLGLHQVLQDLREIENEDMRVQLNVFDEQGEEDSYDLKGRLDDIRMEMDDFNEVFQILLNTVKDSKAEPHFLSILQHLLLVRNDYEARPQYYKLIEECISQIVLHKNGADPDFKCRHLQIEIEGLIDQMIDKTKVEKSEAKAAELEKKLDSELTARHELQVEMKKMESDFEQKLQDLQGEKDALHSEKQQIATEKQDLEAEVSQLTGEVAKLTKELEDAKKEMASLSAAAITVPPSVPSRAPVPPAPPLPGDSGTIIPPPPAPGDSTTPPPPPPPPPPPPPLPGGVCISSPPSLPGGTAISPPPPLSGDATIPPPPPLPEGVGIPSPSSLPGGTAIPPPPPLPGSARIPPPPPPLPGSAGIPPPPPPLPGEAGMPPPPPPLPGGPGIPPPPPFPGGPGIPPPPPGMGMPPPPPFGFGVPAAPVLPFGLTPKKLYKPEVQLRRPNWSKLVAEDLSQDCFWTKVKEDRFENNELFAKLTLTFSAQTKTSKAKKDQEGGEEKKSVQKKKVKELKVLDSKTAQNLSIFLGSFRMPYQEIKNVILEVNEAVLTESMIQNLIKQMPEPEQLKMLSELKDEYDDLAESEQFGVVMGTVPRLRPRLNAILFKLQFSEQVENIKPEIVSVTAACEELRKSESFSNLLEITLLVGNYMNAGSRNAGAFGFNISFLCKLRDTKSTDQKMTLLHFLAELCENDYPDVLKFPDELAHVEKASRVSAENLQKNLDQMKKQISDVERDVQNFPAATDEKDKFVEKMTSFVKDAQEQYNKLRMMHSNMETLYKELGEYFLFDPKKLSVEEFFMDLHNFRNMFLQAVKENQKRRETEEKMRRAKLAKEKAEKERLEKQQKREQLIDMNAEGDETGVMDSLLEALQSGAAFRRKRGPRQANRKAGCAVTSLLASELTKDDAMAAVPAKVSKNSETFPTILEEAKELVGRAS
Target,log2 fold change (erlotinib),log2 fold change [1],log2 fold change [2],log2 fold change [3],log2 fold change [4],log2 fold change [5],log2 fold change [6],log2 fold change [7],log2 fold change [8],log2 fold change (IRAK-1-4 Inhibitor I),log2 fold change (ibrutinib),log2 fold change [9],log2 fold change (ralimetinib),log2 fold change [10],log2 fold change [11],log2 fold change [12],log2 fold change [13],log2 fold change [14],log2 fold change [15],log2 fold change [16]
CNOT2 (UniProt Q9NZN8),0.016,0.013,0.021,0.015,-0.016,-0.011,0.014,0.004,0.012,0.007,0.022,0.037,0.016,-0.013,-0.001,-0.01,0.03,0.006,-0.007,0.011
CSNK2A1 (UniProt P68400),0.005,-0.111,-0.02,0.225,0.356 (active),0.017,0.219,0.112,-0.02,0,-0.041,0.468 (active),0.002,-0.028,-0.054,-0.039,0.158,-0.078,-0.01,0.002
DOCK10 (UniProt Q96BY6),-0.23,-0.191,-0.03,0.007,-0.094,-0.048,-0.034,-0.064,-0.028,-0.017,-0.151,0.02,-0.001,-0.008,-0.084,-0.161,0.008,0.246,-0.045,0.022
CXorf38 (UniProt Q8TB03),0.068,0.067,-0.003,0.01,0.042,0.013,0.012,-0.058,-0.031,0.026,0.054,0.015,-0.008,-0.007,0.062,-0.095,0.016,-0.002,-0.015,0.025
DCTN1 (UniProt Q14203),0.007,-0.001,-0.001,-0.001,0.019,-0.001,-0.023,0,-0.003,-0.005,-0.005,0.01,0.013,-0.02,-0.006,0.001,0.011,-0.013,0.009,0.011
DPH5 isoform 5 (UniProt Q9H2P9),0.008,-0.028,-0.025,0.066,-0.017,0.074,0.046,-0.027,0.027,0.009,0.043,-0.027,-0.031,0,0.298,-0.034,-0.111,-0.007,-0.037,0.04
CTNNBL1 (UniProt Q8WYA6),0.023,0.052,0.023,0.018,0.015,0.103,-0.033,-0.042,-0.033,0.088,0,0.047,-0.095,-0.169,0.017,-0.051,-0.04,0.015,0.056,0.01
DERA (UniProt Q9Y315),-0.008,0.008,0.028,0.014,0.015,0.001,0.019,0.013,0.023,0.002,-0.011,0.008,0.008,-0.032,0.013,-0.01,-0.037,0.033,-0.008,-0.017
COPZ1 isoform 4 (UniProt P61923),-0.029,0.065,-0.05,-0.036,-0.142,-0.006,0,-0.08,-0.028,-0.015,0.123,0.007,0,0.013,0.02,-0.054,0.037,0.03,-0.012,0.117
DCUN1D4 isoform 3 (UniProt Q92564),-0.025,-0.118,0.068,-0.127,-0.063,-0.026,-0.053,-0.09,-0.113,0.005,0.064,0.078,-0.033,-0.057,0.018,-0.009,-0.078,-0.027,0.029,-0.059
DAZAP1 (UniProt Q96EP5),-0.017,0.008,0.03,0.023,0.026,0.017,-0.047,0.02,-0.004,0.012,-0.031,-0.011,-0.124,0.133,-0.023,-0.062,-0.015,-0.359 (active),-0.031,-0.009
DIAPH1 (UniProt O60610),-0.004,-0.006,0.002,0.007,-0.002,-0.001,-0.006,-0.01,-0.001,-0.007,-0.028,-0.004,-0.006,0.005,-0.01,-0.009,0.003,-0.004,0.001,0.004
CNOT4 isoform 6 (UniProt O95628),-0.025,-0.016,0.005,0.017,0.009,-0.035,0.043,-0.032,-0.013,0.041,-0.004,0.021,0.033,-0.007,-0.003,0.049,0.037,-0.281 (active),-0.026,0.012
CHMP4A isoform 2 (UniProt Q9BY43),-0.046,0.008,0.018,-0.01,-0.018,0.021,0.033,0.014,-0.007,-0.016,-0.002,0.011,0.03,-0.041,0.036,0.011,-0.02,0.036,-0.03,-0.007
CHUK (UniProt O15111),-0.005,0.114,-0.076,0.01,-0.019,0.022,0.015,-0.002,-0.002,-0.044,0.034,0.04,0.063,0.071,0.014,-0.047,-0.014,-0.013,0.009,-0.016
